# Results: PubChem BioAssay (NCATS)
# Records with an inconclusive call do not appear. Where a call stands in place of a potency, no number is given. Active and inactive are the calls of the source. Calls follow the shape of the dose curve; as a rule, active = well fitted inhibition curve with a large enough effect; inconclusive = small, poorly fitted or top-dose-only effect; inactive = no such curve, though single readings can be large or run the other way.
# Target: Retinal dehydrogenase 2 (Homo sapiens) (UniProt O94788)
# Test: qHTS for Inhibitors of the Aldehyde Dehydrogenase Family (ALDH1A2) Confirmation screens (AID 2061314); also: nearly all actives have a fitted effect of over 65% in size
# Conditions: ALDH1A2 enzyme inhibition qHTS confirmation; series mostly up to 45.9 µM
# Potency is read from the fitted curve at half-maximal effect.
row,Compound,Potency
1,CCc1ccc(C(=O)c2cnc3ccc(C)cc3c2S(=O)(=O)c2ccc(OC)cc2)cc1,inactive
2,CCn1cc(C(=O)N(C)c2cc(C)ccc2C)c2cc(OC)c(OC)cc2c1=O,inactive
3,CCOc1ccc(CNC(=O)C2CCCCN2S(=O)(=O)c2ccc(F)cc2)cc1OC (stereo not given),inactive
4,COc1ccccc1-c1[nH]nc2ncc(C(=O)NCCc3ccccn3)nc12,39.8 µM (active)
5,COc1ccc(S(=O)(=O)NCC(c2ccco2)N2CCOCC2)cc1C (stereo not given),inactive
6,CCN(C(=O)c1sc2nc3n(c(=O)c2c1C)CCCCC3)c1ccccc1F,inactive
7,COc1cccc(-n2c(SCc3ccccc3C)nc3c([nH]c4ccccc43)c2=O)c1,inactive
8,Cc1cc(C)n2nc(CNS(=O)(=O)c3ccc(Cl)cc3)nc2n1,inactive
9,CC(=O)Nc1ccc(S(=O)(=O)N[C@@H]2C=C[C@@H](c3c(C)nn(-c4ccc(C(C)(C)C)cc4)c3C)C2)cc1,inactive
10,O=C(NCCOc1ccccc1)[C@@H]1C[C@@H](c2ccc(F)cc2)N([S+](=O)([O-])c2ccccc2)C1,inactive
11,CC(C)Cn1c(=O)c(C(=O)NCc2cccs2)nc2cccnc21,inactive
12,COc1ccccc1C(=O)Nc1ccc(-c2cc(C(F)(F)F)nn2-c2ccccc2)cc1,inactive
13,COc1ccc(S(=O)(=O)N2CCCCC2)cc1C(=O)Nc1cccc(C(F)(F)F)c1,inactive
14,Cc1cccn2c(=O)c3cc(C#N)c(=O)n(-c4nnc(SCc5ccc(Cl)cc5)s4)c3nc12,inactive
15,Cc1cccc(-c2nc3c(cnn3-c3ccccc3)c(=O)n2-c2ccc(Cl)cc2)c1,inactive
16,COc1ccc(S(=O)(=O)NCC(c2ccc(N(C)C)cc2)N2CCOCC2)cc1 (stereo not given),inactive
17,O=C1COCCN1C1CCN(S(=O)(=O)c2cccc(C(F)(F)F)c2)CC1,inactive
18,COc1ccc(CN(C)c2ccc(-c3nc(-c4ccccc4)no3)cc2[N+](=O)[O-])cc1,inactive
19,COc1ccc(NC(=O)c2cc(S(=O)(=O)N3CCOCC3)ccc2OC)cc1,inactive
20,CCC(=O)N(C1CCOCC1)C1CCN(S(=O)(=O)c2ccc(C(F)(F)F)cc2)CC1,inactive

row,Compound,Potency
1,CCOc1ccc(S(=O)(=O)N2CCN(c3ccccc3)CC2)cc1C(N)=O,inactive
2,Cc1nn(-c2ccc3nncn3n2)c(C)c1CCC(=O)Nc1ccc(OC(F)(F)F)cc1,inactive
3,CC(C)Oc1ccc(CNC(=O)C2CCCCN2S(=O)(=O)c2ccc(F)cc2)cc1 (stereo not given),inactive
4,O=C(NCC(=O)N1CCOCC1)c1ccc(-c2cccc(C(F)(F)F)c2)cc1,inactive
5,Cc1oc2ncnc(N3CCOCC3)c2c1C(=O)NCc1ccc(Cl)cc1,inactive
6,COc1ccc(-c2nnc(SCC(=O)Nc3cccc(C(F)(F)F)c3)nc2-c2ccc(OC)cc2)cc1,inactive
7,CCCc1cnc2c(c1SCC(=O)N(C)c1ccccc1)c(=O)n(C)c(=O)n2C,inactive
8,CN(CC(=O)Nc1ccc(OC(F)(F)F)cc1)S(=O)(=O)c1ccc2c(c1)CCC(=O)N2,inactive
9,COCC1CN(Cc2ccc(C(F)(F)F)cc2)CC12CCNCC2 (stereo not given),inactive
10,COc1cncc(Nc2cnc3ccc(-c4ccc(F)cc4)nn23)c1,inactive
11,CNC(=O)c1cc(C)nc2onc(C3CCCN3C(=O)c3ccccc3)c12 (stereo not given),inactive
12,O=C(COc1ccccc1-c1nc(-c2ccccc2)no1)Nc1ccc([N+](=O)[O-])cc1,inactive
13,CCOc1ccc(C(=O)N(Cc2ccc(C(C)C)cc2)Cc2ccco2)cc1,inactive
14,Cc1ccc(-n2c(SCc3ccccc3C)nc3[nH]ncc3c2=O)cc1C,inactive
15,Cc1ccc(-n2c(-c3cccc(C)c3)nc3c(cnn3-c3ccccc3)c2=O)cc1,inactive
16,O=c1c2nc(OCc3ccc(F)cc3)ccc2ncn1C1CC1,inactive
17,CCCCOc1ccc(C(=O)N(Cc2ccc(N(C)C)cc2)Cc2ccco2)cc1,inactive
18,NS(=O)(=O)c1ccc(-n2nc(-c3ccncc3)nc2C2CCOC2)cc1 (stereo not given),inactive
19,CNC(=O)[C@H]1C[C@H](Oc2cccnc2)CN1C(=O)Cc1ccccc1,inactive
20,COc1ccc(C(=O)Nc2ccc(-c3cc(C(F)(F)F)nn3-c3ccccc3)cc2)cc1OC,inactive
